Assay outcomes from PubChem.
Rows were chosen to be rich in hits. Some 2.3% of all compounds tested hit in one or more screens of this group.
aSyn rescue – inhibitors of alpha-synuclein toxicity in yeast. Potency, µM (top dose mostly 46.1 µM), without a hit: at the top dose growth rescue (activation), hits mostly activators. Yeast expressing alpha-synuclein, growth rescue, BacTiter-Glo, 24 h. actives 0.14% (n = 370,000); note: % of control where 0% means no effect; nearly all actives have a fitted effect of over 65% in size
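Screening used galactose-induced yeast with toxic alpha-synuclein levels, exposed to compound for 24 hr at 30 deg C. Cell growth, read with BacTiter-Glo luminescence, gave the measured signal.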
TDP43 rescue – inhibitors of TDP-43 toxicity in yeast; Potency, µM (highest dose often 46.1 µM), inactives show at the highest dose growth rescue (activation), most hits filed as activators; AID 652104; actives 1.8% (n = 410,000); TDP-43 expressing yeast growth rescue, BacTiter-Glo, 24 h; note: % of control where 0% means no effect; nearly all actives have a fitted effect of over 50% in size
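Luminescence from BacTiter-Glo reports growth of TDP-43-expressing yeast after 24 hr at 30 deg C with compound. Cells were raffinose-pregrown to mid-log, then seeded in galactose medium at OD600=0.02.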
FUS suppressor – FUS proteinopathy suppression in yeast | Potency, µM (series often up to 76.6 µM), most hits filed as activators | AID 1347120 | S. cerevisiae FUS-expressing, growth rescue, OD600, 24 h | actives 0.24% (n = 390,000);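 note: plate controls were DMSO vehicle for no effect and reference control for full effect; nearly all actives have a fitted effect of over 55% in size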
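Galactose (2%) drives FUS expression in yeast precultured in raffinose; seeding density OD 0.005. Test compounds incubated 24hr at 30C and 99% humidity before absorbance at 600 nm was measured.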
uPA surface inh – blocks generation of uPA at the cell surface; cell surface uPA generation assay, qHTS; Potency, µM (doses to about 38.3 µM), without a hit: at the highest dose activity change, negative = inhibition, most hits filed as inhibitors; actives 0.31% (n = 330,000); AID 540303; active = well fitted inhibition curve with a large enough effect; inconclusive = small, poorly fitted or top-dose-only effect; inactive = no such curve, though single readings can be large or run the other way; tested in mouse RAW 264.7 cells; note: % is set by controls: 0 for no effect and ±100 for the full control effect; nearly all actives have a fitted effect of over 55% in size
Abeta yeast res – restores growth of yeast expressing A-beta42 peptide; yeast expressing A-beta42, growth rescue, OD600, 48 h; response scale: 0% DMSO, 100% iron-clioquinol control; Potency, µM (top dose mostly 46.1 µM), usual class: activators; actives 0.063% (n = 410,000); AID 1347071; note: nearly all actives have a fitted effect of over 55% in size
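Yeast growth medium received pinned compounds, then yeast cells expressing toxic A-beta were added; plates incubated at 30 C for 48 hr. Growth read as absorbance at 600 nm, normalized to DMSO and equimolar FeCl3 plus clioquinol controls.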
BCR signal inh – inhibitors of chronic active B-cell receptor signaling; AID 493014; ABC-DLBCL IkBa-CBG/CBR reporter, luminescence ratio, 4 h; Potency, µM (doses to about 46.1 µM), without a hit: at the top dose activity change, negative = inhibition, usual class: inhibitors; actives 0.05% (n = 340,000); active = well fitted inhibition curve with a large enough effect in the signal ratio, with a control signal flat, not every such curve was filed as active; inconclusive = small, poorly fitted or top-dose-only effect, or effect the other way, or a change in a side signal; the % refers to the signal ratio;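 note: plate controls were basal doxycycline-induced cells for no effect and cells given 10 µM MG132 for full effect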
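Compounds up to 46 uM were incubated four hours with TMD8 cells whose green CBG68 luciferase is fused to IkappaBalpha; red CBR luminescence normalised the signal, and concentration-effect curves were fitted to fusion, red and ratio data.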
* = called active by the depositor. Unless noted, calls come from the whole dose curve; as a rule, active = well fitted curve in the direction sought with a large enough effect; inconclusive = small, poorly fitted or top-dose-only effect, or another doubt; inactive = no such curve, though single readings can be large; an effect the other way counts as inactive or inconclusive. Potency is the fitted concentration of half-maximal effect.

What do the screens show for `COc1ccc(C)cc1NC1=C(Cl)C(=O)N(C2CCCCC2)C1=O`?
aSyn rescue: -13%; TDP43 rescue: 17%; FUS suppressor: inactive; uPA surface inh: 4%; Abeta yeast res: inactive; BCR signal inh: 19%

How did Cc1cccc(C)c1-n1c(C)cc(/C=N/NC(N)=S)c1C do in these assays?
aSyn rescue: 9%; TDP43 rescue: 11µM*; FUS suppressor: inconclusive; uPA surface inh: -4%; Abeta yeast res: inconclusive; BCR signal inh: inconclusive

What do the screens show for `CCc1cc2c(=O)[nH]c(-c3ccccn3)nc2s1`?
aSyn rescue: 18µM*; TDP43 rescue: inconclusive; uPA surface inh: -7%; Abeta yeast res: inconclusive; BCR signal inh: inconclusive

What do the screens show for `Clc1ccc(CSc2nnc(-c3ccncc3)o2)c(Cl)c1`?
TDP43 rescue: 2.8µM*; FUS suppressor: inactive; uPA surface inh: -2%; Abeta yeast res: inactive; BCR signal inh: 1%

What do the screens show for `COc1cc2ccc(=O)oc2c(O)c1O`?
aSyn rescue: -3%; TDP43 rescue: -5%; FUS suppressor: inactive; uPA surface inh: -16%; Abeta yeast res: inactive

What do the screens show for `CC1Cc2ccccc2N1c1ncnc2nc[nH]c12` (stereo unspecified)?
aSyn rescue: -10%; TDP43 rescue: 20µM*; FUS suppressor: inactive; uPA surface inh: 8%; Abeta yeast res: inactive; BCR signal inh: inconclusive

What do the screens show for `O=c1n(Cc2ccccc2)nc2n1-c1cc(Cl)ccc1OC2`?
TDP43 rescue: 23%; FUS suppressor: inactive; Abeta yeast res: inactive

What do the screens show for `O=C(NCc1cccc(Cl)c1)c1ccc2c(Cl)c3c(nc2c1)CCCC3`?
TDP43 rescue: 11µM*; FUS suppressor: inactive; Abeta yeast res: inactive

What do the screens show for `COc1ccc(NC(=O)CCCC(=O)c2ccccc2)cc1OC`?
aSyn rescue: -2%; TDP43 rescue: -2%; FUS suppressor: inactive; uPA surface inh: -7%; Abeta yeast res: inactive; BCR signal inh: -6%

How did O=C(c1ccc(-c2ccc([N+](=O)[O-])cc2)o1)N1CCCCC1 do in these assays?
aSyn rescue: 0%; TDP43 rescue: 13µM*; FUS suppressor: inactive; uPA surface inh: -20%; Abeta yeast res: inactive; BCR signal inh: inconclusive

What do the screens show for `COC(=O)c1ccc(NCc2c(O)ccc(O)c2Br)cc1Cl`?
aSyn rescue: -21%; TDP43 rescue: 20µM*; uPA surface inh: 10%; Abeta yeast res: inactive

What do the screens show for `O=C1NCCc2onc(-c3ccc(Br)cc3)c21`?
aSyn rescue: -18%; TDP43 rescue: 35µM*; FUS suppressor: inactive; Abeta yeast res: inactive

What do the screens show for `CCN(CC)S(=O)(=O)c1ccc(C)c(NC(=S)N2CCN(C/C=C/c3ccccc3)CC2)c1`?
aSyn rescue: 1%; TDP43 rescue: 2%; FUS suppressor: inactive; uPA surface inh: inconclusive; Abeta yeast res: inactive; BCR signal inh: inconclusive

Results for O=C(c1ccc2ncsc2c1)N1CCN(c2cccc(C(F)(F)F)c2)CC1 ?
aSyn rescue: -2%; TDP43 rescue: 0%; FUS suppressor: inconclusive; uPA surface inh: -19%; Abeta yeast res: 18µM*; BCR signal inh: inconclusive

How did O=C(NCc1cccc(F)c1)c1cccc2c1C(=O)c1ccc(N3CCC(Cc4ccccc4)CC3)cc1S2(=O)=O do in these assays?
aSyn rescue: -5%; TDP43 rescue: 1%; FUS suppressor: inactive; uPA surface inh: -18%; Abeta yeast res: inactive; BCR signal inh: -1%

What do the screens show for `O=S(=O)(c1ccccc1)c1nc(-c2ccco2)oc1N1CCCCC1`?
aSyn rescue: 1%; TDP43 rescue: 0%; FUS suppressor: inactive; uPA surface inh: 2%; Abeta yeast res: inactive; BCR signal inh: 5%
